Rows were chosen to be rich in hits. Some 2.1% of all compounds tested hit in one or more screens of this group.
MsrA act: bovine MsrA enzyme activators, primary screen, biochemical, absorbance, HTS. Methionine sulfoxide reductase A (Bos taurus). AID 602163, 2012. hit rate 0.3% among 360,000. purified bovine MsrA, absorbance read-out. activation, % at 10.6 µM; in the data active means activation above about 7.5%
MsrA inhibitor: bovine MsrA enzyme inhibitors, primary screen, biochemical, absorbance, HTS | inhibition, % at 15.5 µM | hit rate 0.75% among 360,000 | Methionine sulfoxide reductase A (Bos taurus) | purified bovine MsrA, absorbance read-out; in the data active means inhibition above about 4.5%
ABCB6 inh MLPCN: ABCB6 transporter inhibitors, primary screen, K562-ABCB6 cells, flow cytometry, MLPCN library | ATP-binding cassette sub-family B member 6 (Homo sapiens), Q9NP58 | K562-ABCB6 porphyrin accumulation, 1 h; stronger effect = lower value | fluorescence ratio to DMSO, % at 10 µM | hit rate 0.19% among 360,000 | AID 602162, 2011;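 active means fluorescence ratio to DMSO below 75%, the collection mean minus 3 SD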;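 further: signal is porphyrin accumulated inside mitochondria; lower ratio means ABCB6 inhibition with less porphyrin fluorescence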
Target sequence (Q9NP58 whole entry, looked up): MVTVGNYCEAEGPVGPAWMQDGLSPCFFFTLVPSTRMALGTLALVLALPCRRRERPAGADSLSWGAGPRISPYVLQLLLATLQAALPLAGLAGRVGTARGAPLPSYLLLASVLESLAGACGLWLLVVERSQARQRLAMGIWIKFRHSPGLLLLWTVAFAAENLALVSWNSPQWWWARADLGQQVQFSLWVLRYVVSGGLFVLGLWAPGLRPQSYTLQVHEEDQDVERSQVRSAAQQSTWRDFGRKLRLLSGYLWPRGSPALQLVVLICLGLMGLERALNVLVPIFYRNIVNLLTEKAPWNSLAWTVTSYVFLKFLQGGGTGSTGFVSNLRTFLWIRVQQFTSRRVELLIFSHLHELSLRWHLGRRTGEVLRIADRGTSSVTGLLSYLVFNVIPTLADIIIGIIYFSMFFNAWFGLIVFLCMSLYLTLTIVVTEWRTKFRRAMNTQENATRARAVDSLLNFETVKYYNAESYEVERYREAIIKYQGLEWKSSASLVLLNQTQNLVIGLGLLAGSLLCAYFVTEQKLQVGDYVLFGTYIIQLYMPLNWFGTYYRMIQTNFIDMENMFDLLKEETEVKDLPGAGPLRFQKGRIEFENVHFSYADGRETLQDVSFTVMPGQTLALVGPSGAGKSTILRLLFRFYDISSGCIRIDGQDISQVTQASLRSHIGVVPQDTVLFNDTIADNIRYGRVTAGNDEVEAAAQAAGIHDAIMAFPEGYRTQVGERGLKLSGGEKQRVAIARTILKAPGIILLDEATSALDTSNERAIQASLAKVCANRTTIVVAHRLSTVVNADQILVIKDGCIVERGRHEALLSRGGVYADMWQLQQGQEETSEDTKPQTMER
SMARCA2 act: SMARCA2 (BRM) function activators, primary screen, cell-based, luminescence, high throughput. MG213 cells, MMTV-luciferase reporter, dexamethasone, overnight. hit rate 1% among 370,000. activation, % at 9.1 µM; in the data active means activation above about 7.8%
SMARCA2 conf: SMARCA2 (BRM) function activators, confirmation, cell-based, luminescence, triplicate. shares compounds with SMARCA2 act. MG213 cells, MMTV-luciferase with dexamethasone, overnight; MG213 cells expressing E1A, Rb sequestered; DMSO wells 0%, reference activator 100%. activation, % at 9.1 µM. hit rate 30% among 3,500. AID 652260, 2013;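 active means activation above its plate's cutoff, the mean activation of tested wells plus 3 SD, cut at about 7.9% in these data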
GAL4-VP16 Luc: GAL4-VP16 luciferase reporter activation, counter-screen for SMARCA2 (BRM) activator project, cell-based, pG5luc, luminescence, high throughput; shares compounds with SMARCA2 act; HEK293 GAL4-VP16 pG5luc reporter; scaled: DMSO wells 0%, SAHA wells 100%; activation, % at 9.1 µM; hit rate 41% among 3,500;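 active means activation above the solvent-only control well mean plus 3 SD, averaged across control plates, cut at about 5.2% in these data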
Numbers stand for hits; i = inactive; nt = no result shown.

SMILES | MsrA act | MsrA inhibitor | ABCB6 inh MLPCN | SMARCA2 act | SMARCA2 conf | GAL4-VP16 Luc
O=C1NC(=Nc2cccnc2)S/C1=C/c1ccc(F)cc1 | i | i | i | 8.4 | i | i
N/C(=N\N=C\c1ccco1)SC1CC(=O)N(c2ccc(C(=O)O)cc2)C1=O (stereo not drawn) | i | i | i | i | nt | nt
c1ccc(-n2c(SCc3cccc4ccccc34)nnc2-c2ccccn2)cc1 | nt | nt | nt | i | nt | nt
COc1ccc(N2CCN(Cc3cc(=O)oc4cc5c(cc34)CCCC5)CC2)cc1 | i | i | i | i | nt | nt
Cc1nnc(NC(=O)c2ccc3c(c2)OCO3)s1 | i | i | i | 10.3 | i | 9.5
CN(C)CCNc1ccc(CO)c2oc3ccc(O)cc3c(=O)c12 | i | i | i | 10.8 | 12.8 | i
CC1C(=O)N(Cc2cn(Cc3ccco3)nn2)CCS(=O)(=O)N1Cc1ccc(-c2ccccc2Cl)cc1 (stereo not drawn) | i | i | i | i | nt | nt
O=C1/C(=C/c2ccco2)Cc2ccccc21 | i | i | i | 11.4 | 12.9 | i
CCN(CC)C(=O)Cn1nc(Cc2ccncc2)c2ccccc2c1=O | nt | nt | nt | i | nt | nt
COc1ccc2c(=O)cc(-c3ccccc3F)oc2c1 | i | i | i | 9.9 | 8.4 | 5.6
COC(=O)[C@@]12C[C@@H](CC(=O)NCCCN3CCCC3=O)C(=O)N(CCc3ccc(OC)c(OC)c3)C1=CCC(C)(C)C2 | nt | i | nt | i | nt | nt
Cc1cc2c(cc(C(=O)OCC(=O)NCc3ccco3)n2C)s1 | i | i | i | i | nt | nt
O=C(COC(=O)c1cccnc1SCC(=O)NCc1ccccc1)NCc1ccccc1 | i | i | i | 9.1 | i | i
CC1(C(=O)Nc2ccc3c(c2)OCO3)CCN1C(=O)CCc1ccc(Cl)cc1Cl (stereo not drawn) | i | i | i | i | nt | nt
COCc1cc(C)nc(SCC(=O)Nc2ccc(C)c(C)c2)c1C#N | i | i | i | 8.1 | i | i
O=[N+]([O-])c1ccc2[nH]c(=S)[nH]c2c1 | i | i | i | 10.4 | 10.5 | i
C=CCN1C(=O)C(=O)N(Cc2nc3ccccc3s2)C1=O | i | i | i | 8.7 | 8.2 | 8.3
C=CCOC/C=C/C#CCN(Cc1ccc(OC)cc1OC)C(=O)Nc1ccccc1 | nt | nt | nt | i | nt | nt
CN1CCC(=NNC(=O)C(=O)Nc2ccccc2)CC1 | i | i | i | 8.2 | i | i
CCOC(=O)C1=C(N)OC(C)=C(C#N)C1c1ccco1 (stereo not drawn) | i | i | i | 9.0 | i | i
COc1ccccc1NC(=S)N/N=C/c1ccc(O)cc1 | i | i | i | i | nt | nt
Cc1sc(NC(=O)c2ccccc2F)c(CN2CCCCC2C)c1C (stereo not drawn) | i | i | i | 9.5 | 8.6 | 11.2
CCOC(=O)C1=C[C@@H](c2ccccc2)N(S(=O)(=O)c2ccc(C)cc2)[C@H]1c1ccc(OC)cc1 | i | i | i | i | nt | nt
CN1Cc2nnn(Cc3ccccc3)c2-c2cc(N3CCCC3)ccc2S1(=O)=O | nt | nt | nt | i | nt | nt
O=C(CSC1=Nc2ccccc2C2=NC(Cc3c[nH]c4ccccc34)C(=O)N12)NC1CCCCC1 (stereo not drawn) | i | i | i | 8.6 | i | i
SMILES | MsrA act | MsrA inhibitor | ABCB6 inh MLPCN | SMARCA2 act | SMARCA2 conf | GAL4-VP16 Luc
CC(=O)Nc1cccc(OCC(=O)Nc2ccccc2)c1 | i | i | i | i | nt | nt
Nc1nc2ccccc2cc1C(=O)NCc1cccs1 | nt | i | nt | i | nt | nt
O=C(c1ccccc1)c1ccc2c(c1)OCCOCCOCCO2 | i | i | i | i | nt | nt
CCOC(=O)/C(C#N)=C1/SC(CC)C(=O)N1c1ccc(C)cc1 (stereo not drawn) | i | i | i | i | nt | nt
CCN(C[C@H]1N[C@@](Cc2ccccc2)(C(=O)OC)[C@H]2C(=O)N(Cc3ccccc3)C(=O)[C@@H]12)S(=O)(=O)c1ccc(C)cc1 | i | i | i | 10.2 | i | i
O=S1(=O)C=CCN1Cc1cn(Cc2cccc(Cl)c2)nn1 | nt | nt | nt | i | nt | nt
CCOc1ccc(-n2c(SCC(=O)Nc3ccc4cn[nH]c4c3)nnc2-c2ccc(C(C)(C)C)cc2)cc1 | nt | nt | nt | i | nt | nt
COc1cccc(NC(=O)c2ccc3nsnc3c2)c1 | i | i | i | 8.1 | i | 10
Clc1ccc(/C=C\c2nccc3c2[nH]c2ccccc23)cc1 | i | i | i | i | nt | nt
Cc1c(NC(=O)C(C)OC(=O)c2cccnc2)c(=O)n(-c2ccccc2)n1C (stereo not drawn) | i | i | i | 8.3 | i | i
O=C(OCc1cn(Cc2ccccc2)nn1)N1CCCC1 | nt | nt | nt | i | nt | nt
Cc1cc(C(=O)Nc2nc3ccc(S(C)(=O)=O)cc3s2)c(C)o1 | i | i | i | 10.3 | i | 5.8
CCCC1CCC2(CCC(=O)N2CCSc2ccccc2)CC1 (stereo not drawn) | nt | nt | nt | i | nt | nt
CC1CCCN(CCCNC(=O)c2cc3c(Cl)nc4ccccc4c3s2)C1 (stereo not drawn) | i | i | i | 15 | 26 | i
CC(=O)N1CCN(CCN2C(C)=CC(=C(C#N)C#N)C=C2C)CC1 | i | i | i | i | nt | nt
COc1cccc(C(=O)NCC(=O)NCc2cc(=O)n(C)c(=O)n2C)c1OC | i | i | i | i | nt | nt
CCOC(=O)c1ccc(-n2c(CN3CCN(CCO)CC3)nc3ccc([N+](=O)[O-])cc3c2=O)cc1 | i | i | i | 9.5 | 9.8 | i
CCOC(=O)Cc1c(C)nc2cc(-c3ccc(Cl)cc3)[nH]n2c1=O | i | i | i | i | nt | nt
CC(C)(C)C(=O)NC1CCCCN(Cc2ccc(Cl)cc2)C1=O (stereo not drawn) | nt | nt | nt | i | nt | nt
O=C(COC(=O)C12CC3CC(CC(O)(C3)C1)C2)Nc1ccccc1OC(F)F | i | i | i | i | nt | nt
Cc1ccc(C(=O)Oc2oc(-c3ccco3)nc2C=Nc2ccc(Cl)cc2)cc1 | i | i | i | 8.0 | i | 20.3
O=C1Nc2c(ccc(Cl)c2Cl)C(=O)C1(F)c1ccccc1 (stereo not drawn) | i | i | i | 8.3 | i | i
O=c1c(C(c2ccc(F)cc2)c2c(O)nc3n(c2=O)CCS3)c(O)nc2n1CCS2 | i | i | i | 9.3 | i | i
O=C(NCCNc1ccccc1[N+](=O)[O-])c1cc(F)c(F)cc1Cl | i | i | i | 14 | i | 5.3
NC(=Nc1ccccc1)NC(=O)c1nc(Cl)c(N)nc1N | i | i | i | 9.2 | 27 | 11
SMILES | MsrA act | MsrA inhibitor | ABCB6 inh MLPCN | SMARCA2 act | SMARCA2 conf | GAL4-VP16 Luc
COCCN(C(=O)c1cc(-c2ccncc2)nc2ccccc12)c1c(N)n(CC(C)C)c(=O)[nH]c1=O | i | i | i | i | nt | nt
Cc1ccc(/C=C(\NC(=O)c2ccc(C)cc2)c2nc(=S)[nH][nH]2)cc1 | i | i | i | 10.3 | i | i
O=C(Nc1ccc(F)cc1)Nc1c(-c2ccc(F)cc2)nc2ncccn12 | nt | nt | nt | i | nt | nt
CN(CC(=O)N1CCN(c2ccccc2F)CC1)S(=O)(=O)c1cnc[nH]1 | i | i | i | i | nt | nt
CCOc1ccc(-n2c(SCC(=O)Nc3ccccc3-c3ccccc3)nnc2-c2cccs2)cc1 | nt | nt | nt | i | nt | nt
CCCc1nc(-c2cc3ccc(C)cc3[nH]c2=O)no1 | i | i | i | 9.2 | i | i
N#C/C(=C(/O)COc1ccccc1)c1nc2ccccc2s1 | i | i | i | i | nt | nt
CCn1cc(Br)c(C(=O)Nc2cccc(SC)c2)n1 | i | i | i | 8.0 | i | i
O=S(=O)(c1sccc1Br)n1c(CN2CCOCC2)nc2ccccc21 | nt | nt | nt | i | nt | nt
CC(C)C(Cl)=NOC(=O)Nc1ccc(S(N)(=O)=O)cc1 | i | i | i | 47 | i | i

Source: PubChem
